Assay results reported in PubChem BioAssay AID1159580 (chemical genetic matrix, 2015).
“And” between values parts separate entries of the source, which are not always exact repeats. Equal values may be shown once. Out of some 5,500 compounds screened, about 2,000 (36%) were called active. Another 18% or so got no clear call; they are omitted. Cut-off read from the data, not from the text of the source: active = normalized growth mostly below about 0.91 (no sharp cut-off); inconclusive = no clear call, values can overlap the other calls; inactive = mostly above about 0.92. This is one part of the list. Some structures have more than one record in an assay (separate samples or runs), and their calls can disagree.

Experiment: chemical genetic growth profiling, strain panel (AID 1159580);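 note: tested at 20 µM; growth read once vehicle control cultures reached saturation at 30 °C; 1 = growth at the plate median or of vehicle wells; lower values mean less growth of the strain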
Conditions: growth OD

Measured: normalized growth

Cc1cc2c(C(C)C)c(O)c(O)c(C=O)c2c(O)c1-c1c(C)cc2c(C(C)C)c(O)c(O)c(C=O)c2c1O
0.207 (active) and 0.653 (inactive): S. cerevisiae deletion strains, locus YLR262C, strain YPT6, stronger effect = lower value
inactive: S. cerevisiae deletion strains, locus YJR066W, strain TOR1, stronger effect = lower value 0.993 | S. cerevisiae deletion strains, locus YJR075W, strain HOC1, stronger effect = lower value 0.907 | S. cerevisiae deletion strains, locus YKL068W, stronger effect = lower value 1.04 | S. cerevisiae deletion strains, locus YKR091W, strain srl3, stronger effect = lower value 0.935 and 0.943 | S. cerevisiae deletion strains, locus YLR102C, strain apc9, stronger effect = lower value 0.992 and 1.01 | S. cerevisiae deletion strains, locus YLR113W, strain HOG1, stronger effect = lower value 0.952 | S. cerevisiae deletion strains, locus YMR078C, strain ctf18, stronger effect = lower value 0.974 and 0.987 | S. cerevisiae deletion strains, locus YNL183C, strain NPR1, stronger effect = lower value 0.984 | S. cerevisiae deletion strains, locus YNL250W, strain rad50, stronger effect = lower value 0.961 and 0.957 | S. cerevisiae deletion strains, locus YNL271C, strain bni1, stronger effect = lower value 0.969 and 0.96 | S. cerevisiae deletion strains, locus YNL298W, strain CLA4, stronger effect = lower value 0.959 and 0.985 | S. cerevisiae deletion strains, locus YOL012C, strain htz1 0.315 and 0.44 | S. cerevisiae deletion strains, locus YOR136W, strain idh2, stronger effect = lower value 0.969 and 0.986 | S. cerevisiae deletion strains, locus YOR231W, strain MKK1, stronger effect = lower value 1.01 | S. cerevisiae deletion strains, locus YOR316C, strain cot1, stronger effect = lower value 0.967 and 1 | S. cerevisiae deletion strains, locus YPL256C, strain CLN2, stronger effect = lower value 0.973 | S. cerevisiae deletion strains, locus YPR119W, strain clb2, stronger effect = lower value 0.983 and 1.02 | S. cerevisiae deletion strains, locus YPR141C, strain kar3, stronger effect = lower value 0.984 and 0.991 | S. cerevisiae deletion strains, locus YPR163C, strain tif3, stronger effect = lower value 0.932 and 1.02
0.846 (active) and 0.936 (inactive): S. cerevisiae deletion strains, locus YPL240C, strain hsp82, stronger effect = lower value
0.824 (active) and 0.908 (inactive): S. cerevisiae deletion strains, locus YMR125W, strain sto1, stronger effect = lower value
0.892 (inactive) and 0.886 (active): S. cerevisiae deletion strains, locus YNL248C, strain rpa49, stronger effect = lower value
0.859 (active) and 0.978 (inactive): S. cerevisiae deletion strains, locus YOR144C, strain elg1, stronger effect = lower value
0.872 (active) and 0.991 (inactive): S. cerevisiae deletion strains, locus YOL147C, strain pex11, stronger effect = lower value
0.842 (active) and 0.958 (inactive): S. cerevisiae deletion strains, locus YPR167C, strain met16, stronger effect = lower value
0.708 (active) and 0.956 (inactive): S. cerevisiae deletion strains, locus YLR371W, strain rom2, stronger effect = lower value
0.855 (active) and 0.958 (inactive): S. cerevisiae deletion strains, locus YML032C, strain rad52, stronger effect = lower value
0.56 (active) and 0.883 (inactive): S. cerevisiae deletion strains, locus YNL128W, strain TEP1, stronger effect = lower value
active: S. cerevisiae deletion strains, locus YKL009W, strain mrt4, stronger effect = lower value 1.52 [resistant] | S. cerevisiae deletion strains, locus YKL085W, strain MDH1 (second series), stronger effect = lower value 1.08 [resistant] and 1.1 [resistant] | S. cerevisiae deletion strains, locus YKL085W, strain MDH1, stronger effect = lower value 1.08 [resistant] and 1.1 [resistant] | S. cerevisiae deletion strains, locus YKL160W, strain elf1, stronger effect = lower value 0.832 and 0.809 | S. cerevisiae deletion strains, locus YKL190W, strain CNB1, stronger effect = lower value 0.663 and 0.868 | S. cerevisiae deletion strains, locus YKR001C, strain vps1, stronger effect = lower value 0.486 and 0.887 | S. cerevisiae deletion strains, locus YLL001W, strain dnm1, stronger effect = lower value 0.724 and 0.801 | S. cerevisiae deletion strains, locus YLL026W, stronger effect = lower value 0.904 and 0.838 | S. cerevisiae deletion strains, locus YLR027C, strain aat2, stronger effect = lower value 0.78 and 0.81 | S. cerevisiae deletion strains, locus YLR058C, strain SHM2, stronger effect = lower value 0.685 and 0.764 | S. cerevisiae deletion strains, locus YLR221C, strain rsa3, stronger effect = lower value 0.751 and 0.818 | S. cerevisiae deletion strains, locus YLR258W, strain gsy2, stronger effect = lower value 0.855 and 0.839 | S. cerevisiae deletion strains, locus YLR262C, strain YPT6 (second series), stronger effect = lower value 0.216 and 0.179 | S. cerevisiae deletion strains, locus YLR268W, strain sec22, stronger effect = lower value 0.599 and 0.847 | S. cerevisiae deletion strains, locus YLR320W, strain mms22, stronger effect = lower value 0.684 and 0.651 | S. cerevisiae deletion strains, locus YLR330W, strain CHS5, stronger effect = lower value 0.675 and 0.883 | S. cerevisiae deletion strains, locus YLR342W, strain FKS1, stronger effect = lower value 0.675 and 0.786 | S. cerevisiae deletion strains, locus YLR357W, strain rsc2, stronger effect = lower value 0.649 and 0.719 | S. cerevisiae deletion strains, locus YLR370C, strain arc18, stronger effect = lower value 0.687 and 0.765 | S. cerevisiae deletion strains, locus YLR384C, strain iki3, stronger effect = lower value 0.809 and 0.889 | S. cerevisiae deletion strains, locus YML016C, strain PPZ1, stronger effect = lower value 0.73 and 0.831 | S. cerevisiae deletion strains, locus YML120C, strain ndi1, stronger effect = lower value 0.721 and 0.719 | S. cerevisiae deletion strains, locus YMR058W, strain fet3, stronger effect = lower value 0.101 and 0.125 | S. cerevisiae deletion strains, locus YMR205C, strain PFK2, stronger effect = lower value 0.63 and 0.655 | S. cerevisiae deletion strains, locus YMR223W, strain ubp8, stronger effect = lower value 0.796 and 0.898 | S. cerevisiae deletion strains, locus YMR231W, strain pep5, stronger effect = lower value 0.434 and 0.295 | S. cerevisiae deletion strains, locus YNL067W, strain RPL9B, stronger effect = lower value 0.773 and 0.808 | S. cerevisiae deletion strains, locus YNL071W, strain lat1, stronger effect = lower value 0.86 and 0.835 | S. cerevisiae deletion strains, locus YNL153C, strain GIM3, stronger effect = lower value 0.742 and 0.767 | S. cerevisiae deletion strains, locus YNL209W, strain ssb2, stronger effect = lower value 0.527 and 0.542 | S. cerevisiae deletion strains, locus YNL233W, strain BNI4, stronger effect = lower value 0.796 and 0.835 | S. cerevisiae deletion strains, locus YNL322C, strain KRE1 (second series), stronger effect = lower value 0.875 and 0.9 | S. cerevisiae deletion strains, locus YNL322C, strain KRE1, stronger effect = lower value 0.832 | S. cerevisiae deletion strains, locus YNR049C, strain mso1, stronger effect = lower value 0.854 and 0.889 | S. cerevisiae deletion strains, locus YOL006C, strain TOP1, stronger effect = lower value 0.436 | S. cerevisiae deletion strains, locus YOR001W, strain rrp6, stronger effect = lower value 0.764 and 0.819 | S. cerevisiae deletion strains, locus YOR061W, strain CKA2, stronger effect = lower value 0.653 and 0.79 | S. cerevisiae deletion strains, locus YOR069W, strain VPS5, stronger effect = lower value 0.799 and 0.9 | S. cerevisiae deletion strains, locus YOR070C, strain gyp1, stronger effect = lower value 0.893 and 0.784 | S. cerevisiae deletion strains, locus YOR080W, strain dia2, stronger effect = lower value 0.755 and 0.812 | S. cerevisiae deletion strains, locus YOR083W, strain WHI5, stronger effect = lower value 0.806 and 0.808 | S. cerevisiae deletion strains, locus YOR106W, strain vam3, stronger effect = lower value 0.537 and 0.567 | S. cerevisiae deletion strains, locus YOR265W, strain rbl2, stronger effect = lower value 0.808 and 0.842 | S. cerevisiae deletion strains, locus YOR270C, strain vph1, stronger effect = lower value 0.231 and 0.311 | S. cerevisiae deletion strains, locus YOR290C, strain snf2, stronger effect = lower value 0.525 and 0.627 | S. cerevisiae deletion strains, locus YPL051W, strain arl3, stronger effect = lower value 0.51 and 0.436 | S. cerevisiae deletion strains, locus YPL078C, strain atp4, stronger effect = lower value 0.715 and 0.778 | S. cerevisiae strains, strain wild type, stronger effect = lower value 0.809
0.664 (active) and 0.912 (inactive): S. cerevisiae deletion strains, locus YOR184W, strain ser1, stronger effect = lower value
0.202 (active) and 0.679 (inactive): S. cerevisiae deletion strains, locus YLR039C, strain RIC1, stronger effect = lower value
0.888 (active) and 0.949 (inactive): S. cerevisiae deletion strains, locus YKR026C, strain gcn3, stronger effect = lower value
0.804 (active) and 0.984 (inactive): S. cerevisiae deletion strains, locus YNL307C, strain MCK1, stronger effect = lower value
0.545 (active) and 0.811 (inactive): S. cerevisiae deletion strains, locus YLR342W, strain FKS1 (second series), stronger effect = lower value
0.92 (active) and 0.959 (inactive): S. cerevisiae deletion strains, locus YLL041C, strain sdh2, stronger effect = lower value
0.354 (active) and 0.699 (inactive): S. cerevisiae deletion strains, locus YMR307W, strain GAS1, stronger effect = lower value
0.798 (active) and 0.905 (inactive): S. cerevisiae deletion strains, locus YPL106C, strain sse1, stronger effect = lower value
0.878 (active) and 0.941 (inactive): S. cerevisiae deletion strains, locus YMR129W, stronger effect = lower value
0.486 (active) and 0.903 (inactive): S. cerevisiae deletion strains, locus YLR418C, strain cdc73, stronger effect = lower value
0.679 (active) and 0.959 (inactive): S. cerevisiae deletion strains, locus YNR052C, strain pop2, stronger effect = lower value
0.912 (active) and 0.957 (inactive): S. cerevisiae deletion strains, locus YPL241C, strain CIN2, stronger effect = lower value
0.86 (active) and 0.906 (inactive): S. cerevisiae deletion strains, strain wtn01, stronger effect = lower value
0.928 (active) and 0.994 (inactive): S. cerevisiae deletion strains, locus YML124C, strain tub3, stronger effect = lower value
